Nrf2 activator: qHTS of Nrf2 Activators | AREc32 ARE-luciferase reporter (MCF7-derived line), luminescence, 24 h | Potency, µM (top dose mostly 46.1 µM), without a hit: top-dose activation, usual class: activators | 0.31% of 410,000 active; further: potency means the concentration at half of the fitted maximal effect; % of control where 0% means no effect; nearly all actives have a fitted effect of over 65% in size
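Steps: seed AREc32_Fluc cells (1000/well, 5% FBS OPTI-MEM); incubate overnight at 37 deg C; add 23 nL compound; incubate 24 hr; add Steady-Glo; hold 30 min RT; read luminescence.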
Nrf2 inh: Nrf2 qHTS screen for inhibitors | A549 ARE-Fluc reporter, luciferase luminescence, 18-24 h | Potency, µM (highest dose often 46 µM), for inactives: top-dose activity change, negative = inhibition, most hits filed as inhibitors | 2.1% of 360,000 active | AID 504444, 2011; further: potency means the concentration at half of the fitted maximal effect; on the % scale 0 is the no-effect control and ±100 the full control effect; nearly all actives have a fitted effect of over 60% in size
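A549 ARE_Fluc cells, 5000/well, 5% FBS OPTI-MEM; compounds in dose-response, 18-24 h at 37 °C/5% CO2; CellTiter-Fluor viability read (Ex 405/Em 525), then BugLite luciferase luminescence = Nrf2 activity.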
miR-21 reporter: qHTS Assay for Modulators of miRNAs and/orActivators of miR-21 | 340,000 tested, under 10 active | Potency, µM (series often up to 38.3 µM), without a hit: at the top dose activity change, positive = activation, usual class: activators | HeLa miR-21 FLuc reporter, luciferase, 48 h;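 further: % of control where 0% means no effect; miR-21 action dims this reporter so a rising signal means less miR-21 action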
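Compounds were titrated across several concentrations (up to approximately 40 uM) and incubated 48 hours with HeLa miR-21-FLuc reporter cells (miR-21 target sequence downstream of FLuc, endogenous miR-21). Readout was firefly luciferase luminescence after lytic detection reagent.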
A549 viability: Nrf2 qHTS screen for inhibitors: counterscreen for cytotoxicity | A549 ARE-Fluc cells, CellTiter-Fluor viability, 18-24 h | Potency, µM (doses to about 46 µM), without a hit: at the highest dose activity change, negative = cytotoxicity, usual class: inhibitors | 0.16% of 390,000 active | AID 504648, 2011; further: potency means the concentration at half of the fitted maximal effect; on the % scale 0 is the no-effect control and ±100 the full control effect
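Cytotoxicity counterscreen: CellTiter-Fluor fluorescence was measured in A549 ARE_Fluc cells after 18-24 h of compound exposure in a concentration series. The subsequent BugLite luminescent read reports ARE-luciferase activity.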
Mito fusion act: qHTS Assay for Small Molecule Inhibitors of Mitochondrial Division or Activators of Mitochondrial Fusion; S. cerevisiae fusion-defective mutant growth rescue, CellTiterGlo 48 h; Potency, µM (highest dose often 46.1 µM), for the others: top-dose growth rescue (activation), hits mostly activators; 0.23% of 320,000 active; AID 485298, 2010; further: potency means the concentration at half of the fitted maximal effect; % of control where 0% means no effect; nearly all actives have a fitted effect of over 45% in size
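Luminescent cell viability in 1536-well qHTS format served as the measure of rescued growth in ts fusion-mutant S. cerevisiae cultured on non-fermentable YPEG for 48 hours at 37C.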
Numbers without * were called inactive; ? = inconclusive; . = no result shown; ! = a repeat was not active; [ ] = another dose, or the depositor's remark. Hits are enriched below; roughly 2.3% of the tested compounds scored in any of these assays. The call rests on the fitted dose curve; in most records, active means well fitted curve in the direction sought with a large enough effect; inconclusive means small, poorly fitted or top-dose-only effect, or another doubt; inactive means no such curve, though single readings can be large; an effect the other way counts as inactive or inconclusive.

SMILES	Nrf2 activator	Nrf2 inh	miR-21 reporter	A549 viability	Mito fusion act
CCc1cccc(-n2c(=O)c3cccnc3n2CC(=O)Nc2ccc(OC)c(Cl)c2)c1	4%	8.2µM*	13%	6%	.
CNC(=O)C1CCC(Cn2c(=O)c3sccc3n(CC(=O)Nc3ccc(C)c(C)c3)c2=O)CC1 (stereo not drawn)	0%	23µM*	22%	-17%	.
Cn1c(NCC2CCCCC2)nc2cc(-c3ccsc3)sc2c1=O	2µM*	.	.	.	.
Cc1ccc(NC(=O)c2ccc(=O)[nH]n2)cc1C	3%	?	-67%	-6%	4%
COC(=O)c1cc(=O)n(Cc2ccc(OC)c(OC)c2)c(=Nc2ccc(F)cc2)s1	0%	?	-1%	?	6%
C[n+]1ccc(/C=C/c2cccs2)cc1	2%	2.3µM*	-3%	8.2µM*	-1%
O=C(Cn1ncc2c3ccccc3n(Cc3ccccc3)c2c1=O)N1CCN(c2ncccn2)CC1	0%	16µM*	10%	-4%	19%
NC(=NCCCCCCN=C(N)/N=C(\N)Nc1ccc(Cl)cc1)/N=C(\N)Nc1ccc(Cl)cc1	0%	23µM*!	26%	?	-36%
Cc1ccc(C2=C(c3ccc([N+](=O)[O-])cc3)C(=O)OC2)cc1C	3%	23µM*	10%	-17%	15%
COC(CNC(=O)c1ccc2nc(-c3ccccc3)c(-c3ccccc3)nc2c1)OC	0%	16µM*	2%	-15%	-1%
Cc1cccc(Cn2c(NCCO)nc3c2c(=O)n(C)c(=O)n3C)c1	0%	4.1µM*	15%	-19%	-2%
O=C(C=Cc1ccco1)c1ccc2ccccc2c1	7.9µM*	?	.	-3%	.
N#Cc1c(NC(=O)CSc2ncnc3sccc23)oc(-c2ccco2)c1-c1ccco1	10µM*	-2%	4%	-8%	3%
COc1ccc(C(O)(C2CCCCC2)C(CN2CCOCC2)c2ccccc2)cc1 (stereo not drawn)	0%	21µM*	21%	-16%	-14%
Cc1ccc(N(C)C(=O)N2CCN(S(=O)(=O)c3ccc4ccccc4c3)CC2)cc1	-1%	18µM*	-1%	-17%	?
N#C/C(=C/c1ccc(Sc2nc3ccccc3[nH]2)o1)c1cccc(F)c1	18%	21µM*	13%	26µM*	?
Cc1ccc(S(=O)(=O)N2CCCCC2)cc1C(=O)N(C)CC(=O)Nc1ccc(Cl)c(C(F)(F)F)c1	-1%	?	-4%	?	-4%
COc1cccc(-c2ccc3c(N)c(C(=O)c4ccc(Cl)cc4)sc3n2)c1	0%	-25%	19%	-1%	.
O=C(N/N=C/c1sc(N2CCOCC2)nc1-c1ccccc1)c1ccc(O)cc1	3%	-8%	0%	-18%	2%
CCN1C(=O)[C@H]2[C@@H](c3ccc(-c4cccc(Cl)c4)cc3)N[C@@](C)(C(=O)OC)[C@H]2C1=O	3%	8%	.	-3%	22µM*
Cc1cccc2cc(CN(Cc3nnnn3C3CCCCC3)C3CCCC3)c3nnnn3c12	0%	?	-4%	-22%	11µM*
CCCCc1nn2c(=O)cc(COC(=O)c3ccc(NC(=O)c4cccc(OC)c4)cc3)nc2s1	1%	.	-2%	4%	.
COc1ccccc1NS(=O)(=O)c1ccc2oc(SCC(C)=O)nc2c1	3%	?	0%	-5%	10%
COc1ccccc1N1CCN(c2ccc(=O)n(CC(=O)O)n2)CC1	-1%	3%	-2%	0%	.
Cc1cc2c(s1)c1cnn(Cc3cc(F)c(F)c(F)c3)c(=O)c1n2C	.	12%	.	-13%	.
SMILES	Nrf2 activator	Nrf2 inh	miR-21 reporter	A549 viability	Mito fusion act
Cc1cc(Cl)ccc1OCC(=O)Nc1ccncc1	-1%	23µM*	2%	-1%	3%
O=S(=O)(c1ccc(C(F)(F)F)cc1)N1CCN(c2nc(-c3cccs3)nc3ccccc23)CC1	.	-24%	.	7%	.
Cc1nn(C(C)(C)C)c(OC(=O)C2CCCC2)c1S(=O)(=O)c1ccccc1	0%	?	-1%	-17%	-5%
O=C(Nc1cccnc1Cl)c1cc(-c2ccco2)on1	10µM*	?	-50%	1%	5%
Cc1cccc(C(=O)Nc2ccc(C(=O)N/N=C/c3cccnc3)cc2)c1	0%	?	8%	-9%	1%
N=c1scc(-c2ccccc2)n1/N=C/c1ccco1	11µM*	3%	-51%	-6%	-2%
COc1cc(C2CC(=O)Nc3cc4c(cc32)OCCO4)cc(Br)c1OC (stereo not drawn)	0%	?	?	2%	.
Cc1ccc(S(=O)(=O)c2c(C)nn(C(C)(C)C)c2OC(=O)C2CCCC2)cc1	0%	21µM*	?	-20%	-1%
Cc1ccc(N2C(=O)CC(c3ccccc3F)C3=C2COC3=O)cc1Cl (stereo not drawn)	1%	?	-6%	6%	.
CCCCN1C(=O)c2[nH]nc(-c3ccccc3O)c2C1c1ccc(C(C)(C)C)cc1 (stereo not drawn)	0%	?	1%	?	.
O=S(=O)(NCC1CCCO1)c1ccc(-c2ccc(S(=O)(=O)NCC3CCCO3)cc2)cc1 (stereo not drawn)	1%	1.3µM*	19%	2%	-1%
CN(CCc1ccccc1)C(=O)c1ccc(NC(=O)Cc2ccc(NC(=O)C3CCN(C(=O)CCc4ccccc4)CC3)cc2)cc1	1%	9.2µM*	.	-6%	.
COc1ccc(CNC(=O)Cn2nc(C)c3c(C)n(-c4ccccc4)nc3c2=O)cc1OC	0%	.	-1%	1%	.
C=CCN=c1scc(-c2ccc(F)cc2)n1/N=C/c1ccccn1	5%	?	-13%	-10%	19%
Cc1ccc(-c2csc(NC(=O)c3ccc(Br)cc3)c2C(=O)O)cc1	0%	?	-9%	-8%	-19%
COc1ccc(-c2noc(N3CCC(C(=O)NC(C)c4ccccc4)CC3)n2)cc1 (stereo not drawn)	0%	23µM*	18%	-20%	-12%
CCc1ccccc1NC(=S)NCCSc1ccc(Cl)cc1	0%	23µM*	17%	?	6%
CCOc1ccccc1NC(=O)C1CCN(S(=O)(=O)Cc2ccccc2)CC1	0%	23µM*	26%	-1%	.
Cc1ccccc1OCC(=O)Nc1ccc(N2CCN(C(=O)c3ccco3)CC2)cc1	3%	15µM*	18%	-23%	3%
O=S(=O)(c1ccc(NC(=S)N2CCN(c3ccccc3F)CC2)cc1)N1CCOCC1	-1%	13µM*	15%	-3%	6%
Cc1ccc(S(=O)(=O)NCc2ccc(C(=O)N3CCN(c4ccccc4)CC3)cc2)cc1	0%	23µM*	10%	-5%	?
CCOc1ccc(Nc2nc(C)c(NC(=O)c3cccc(F)c3)c(Nc3ccc(OCC)cc3)n2)cc1	0%	-1%	1%	1%	.

Screening results: PubChem BioAssay, National Center for Advancing Translational Sciences (NCATS)
